The nature of assay [1]: small molecules captured by biotinylated probe aFSTL3 – biochemical, small-molecule microarray, fluorescence 635/667, stem cell growth factor project, primary screen (AID 1064).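 Also: measures binding of the biotinylated anti-FSTL3 antibody to printed compounds.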 Conditions: higher = more signal.
Assay [2] is described as follows: binders from COS7 lysate, DM2A8 probe, primary screen, torsin A project, cell lysate, small-molecule microarray, fluorescence 635/667 (AID 1065). The settings on record: higher = more signal, COS7 lysate expressing mutant human TOR1A.
Assay [3] can be described thus: small molecules captured by biotinylated probe aFGF2 – biochemical, small-molecule microarray, fluorescence 635/667, stem cell growth factor project, primary screen (AID 1067).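 Also: measures binding of biotinylated aFGF2 protein to printed compounds on slides; z-score merges feature fluorescence and signal-to-noise across triplicate slides.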 Conditions: higher = more signal.
The nature of assay [4]: small molecules captured by biotinylated probe aFGF10 – biochemical, small-molecule microarray, fluorescence 635/667, stem cell growth factor project, primary screen (AID 1071).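 Also: score merges 667 nm spot intensity and signal to noise from triplicate slides.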 The settings on record: higher = more signal.
The target in assay [5] is Neurogenic locus notch homolog protein 2 (Homo sapiens) (UniProt Q04721). The assay can be described thus: small molecules binding Notch2 protein – biochemical, small-molecule microarray, 635 nm fluorescence, stem cell growth factors, primary screen (AID 1073). The settings on record: higher = more signal.
Assay [6] has as its target Pro-neuregulin-1, membrane-bound isoform (Homo sapiens) (UniProt Q02297). Briefly: small molecules binding neuregulin-1 protein – biochemical, small-molecule microarray, fluorescence 635/667, psychiatric disease protein project, primary screen (AID 1075).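 Also: score combines 667 nm spot fluorescence with signal to noise.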 The settings on record: NRG1 binding, 635 nm fluorescence, higher = more signal.
The subject of assay [7] is Neuregulin-1 EGF-like domain. The assay can be described thus: small molecules binding NRG1 EGF domain – biochemical, small-molecule microarray, 635 nm fluorescence, primary screen (AID 1081).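 Also: binding of the protein to compounds printed on small-molecule microarray slides.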 The settings on record: higher = more signal.
Assay [8] can be described thus: FRG1 expression reporter modulators in myotubes – cell-based, C2C12 myotubes, firefly/Renilla luciferase, luminescence, FRG1 inhibition for FSHD, primary screen (AID 1084). The settings on record: FRG1 promoter luciferase, higher = more signal, called active from +8 up or from −8 down.
Assay [9] is described as follows: small molecules captured by biotinylated probe aFST – biochemical, small-molecule microarray, fluorescence 635/667, stem cell growth factor project, primary screen (AID 1086).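 Also: score merges 667 nm fluorescence with signal-to-noise of each printed compound spot.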 The settings on record: higher = more signal.
Assay [10] in a line: binders of probe aHhip on microarray, primary screen, stem cell growth factor project, biochemical, small-molecule microarray, fluorescence 635/667 (AID 1087).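 Also: score merges spot fluorescence at 667nm with spot signal to noise ratio.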 Conditions: higher = more signal.
Assay [11] has as its system PRMT1 (protein arginine N-methyltransferase 1). Briefly: small molecules binding arginine methyltransferase PRMT1 – biochemical, small-molecule microarray, 635 nm fluorescence, primary screen (AID 1088).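 Also: binding of Prmt1 protein to compounds spotted on small-molecule microarray slides.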 The settings on record: higher = more signal.
A short description of assay [12]: growth effects on S. cerevisiae YJM789 – YJM789 clinical isolate, OD600, 24 h, basal, primary screen (AID 1089).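 Also: growth of clinical yeast isolate S. cerevisiae YJM 789 seeded 1000 cells per well; test concentration not given here.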 The settings on record: higher = more signal, called active from +8 up or from −8 down.
A short description of assay [13]: S. pombe growth modifiers, basal conditions – strain 972, OD600, 24 h, no modulator, primary screen (AID 1090).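 Also: basal condition with compound alone and no growth modifier present; test concentration not given here.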 The settings on record: S. pombe 972 growth, higher = more signal, called active from +8 up or from −8 down.
The nature of assay [14]: budding yeast growth modifiers under rapamycin – strain BY4716, OD600, 96 h, primary screen (AID 1091). Also: test concentration not given here. Conditions: S. cerevisiae BY4716 + rapamycin, higher = more signal, called active from +8 up or from −8 down.
Assay [15] concerns the target Torsin-1A-interacting protein 2 (Homo sapiens) (UniProt Q8NFQ8). The assay can be described thus: small molecules binding lysate-expressed LULL1 – cell lysate, human LULL1 lysate, 635/667 nm fluorescence, primary screen (AID 1092).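 Also: score merges per-feature 667 nm fluorescence with signal-to-noise.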 The settings on record: small-molecule microarray, hLULL1 lysate binding, 635 nm fluorescence; higher = more signal.
Assay [16] in a line: optical density change of DRC41 E. coli – strain DRC41, OD650, 24 h, E. coli filamentation project, primary screen (AID 1093).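 Also: MC1000 strain lacking acrAB efflux and sulA so SOS filamentation is blocked; test concentration not given here.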 Conditions: E. coli DRC41 growth, higher = more signal, called active from +8 up or from −8 down.
The nature of assay [17]: probe aLefty2 binding to arrayed compounds – biochemical, biotinylated probe, 635/667 nm fluorescence, primary screen (AID 1094).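 Also: score merges spot fluorescence near 667 nm with spot signal-to-noise ratio.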 The settings on record: small-molecule microarray, higher = more signal.
Assay [18] deals with Noggin (protein binding on small-molecule microarray). Briefly: small molecules binding Noggin protein – biochemical, 635/667 nm fluorescence, primary screen (AID 1095).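 Also: score merges 667 nm feature fluorescence with signal to noise over triplicate slides.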 Conditions: 635 nm fluorescence, higher = more signal.
The target in assay [19] is Neurogenic locus notch homolog protein 3 (Homo sapiens) (UniProt Q9UM47). Briefly: small molecules binding NOTCH3 protein – biochemical, 635/667 nm fluorescence, primary screen (AID 1096). Conditions: small-molecule microarray, 635 nm fluorescence, higher = more signal.
Sequence of Neurogenic locus notch homolog protein 3 (Homo sapiens) (Q9UM47 whole entry, looked up): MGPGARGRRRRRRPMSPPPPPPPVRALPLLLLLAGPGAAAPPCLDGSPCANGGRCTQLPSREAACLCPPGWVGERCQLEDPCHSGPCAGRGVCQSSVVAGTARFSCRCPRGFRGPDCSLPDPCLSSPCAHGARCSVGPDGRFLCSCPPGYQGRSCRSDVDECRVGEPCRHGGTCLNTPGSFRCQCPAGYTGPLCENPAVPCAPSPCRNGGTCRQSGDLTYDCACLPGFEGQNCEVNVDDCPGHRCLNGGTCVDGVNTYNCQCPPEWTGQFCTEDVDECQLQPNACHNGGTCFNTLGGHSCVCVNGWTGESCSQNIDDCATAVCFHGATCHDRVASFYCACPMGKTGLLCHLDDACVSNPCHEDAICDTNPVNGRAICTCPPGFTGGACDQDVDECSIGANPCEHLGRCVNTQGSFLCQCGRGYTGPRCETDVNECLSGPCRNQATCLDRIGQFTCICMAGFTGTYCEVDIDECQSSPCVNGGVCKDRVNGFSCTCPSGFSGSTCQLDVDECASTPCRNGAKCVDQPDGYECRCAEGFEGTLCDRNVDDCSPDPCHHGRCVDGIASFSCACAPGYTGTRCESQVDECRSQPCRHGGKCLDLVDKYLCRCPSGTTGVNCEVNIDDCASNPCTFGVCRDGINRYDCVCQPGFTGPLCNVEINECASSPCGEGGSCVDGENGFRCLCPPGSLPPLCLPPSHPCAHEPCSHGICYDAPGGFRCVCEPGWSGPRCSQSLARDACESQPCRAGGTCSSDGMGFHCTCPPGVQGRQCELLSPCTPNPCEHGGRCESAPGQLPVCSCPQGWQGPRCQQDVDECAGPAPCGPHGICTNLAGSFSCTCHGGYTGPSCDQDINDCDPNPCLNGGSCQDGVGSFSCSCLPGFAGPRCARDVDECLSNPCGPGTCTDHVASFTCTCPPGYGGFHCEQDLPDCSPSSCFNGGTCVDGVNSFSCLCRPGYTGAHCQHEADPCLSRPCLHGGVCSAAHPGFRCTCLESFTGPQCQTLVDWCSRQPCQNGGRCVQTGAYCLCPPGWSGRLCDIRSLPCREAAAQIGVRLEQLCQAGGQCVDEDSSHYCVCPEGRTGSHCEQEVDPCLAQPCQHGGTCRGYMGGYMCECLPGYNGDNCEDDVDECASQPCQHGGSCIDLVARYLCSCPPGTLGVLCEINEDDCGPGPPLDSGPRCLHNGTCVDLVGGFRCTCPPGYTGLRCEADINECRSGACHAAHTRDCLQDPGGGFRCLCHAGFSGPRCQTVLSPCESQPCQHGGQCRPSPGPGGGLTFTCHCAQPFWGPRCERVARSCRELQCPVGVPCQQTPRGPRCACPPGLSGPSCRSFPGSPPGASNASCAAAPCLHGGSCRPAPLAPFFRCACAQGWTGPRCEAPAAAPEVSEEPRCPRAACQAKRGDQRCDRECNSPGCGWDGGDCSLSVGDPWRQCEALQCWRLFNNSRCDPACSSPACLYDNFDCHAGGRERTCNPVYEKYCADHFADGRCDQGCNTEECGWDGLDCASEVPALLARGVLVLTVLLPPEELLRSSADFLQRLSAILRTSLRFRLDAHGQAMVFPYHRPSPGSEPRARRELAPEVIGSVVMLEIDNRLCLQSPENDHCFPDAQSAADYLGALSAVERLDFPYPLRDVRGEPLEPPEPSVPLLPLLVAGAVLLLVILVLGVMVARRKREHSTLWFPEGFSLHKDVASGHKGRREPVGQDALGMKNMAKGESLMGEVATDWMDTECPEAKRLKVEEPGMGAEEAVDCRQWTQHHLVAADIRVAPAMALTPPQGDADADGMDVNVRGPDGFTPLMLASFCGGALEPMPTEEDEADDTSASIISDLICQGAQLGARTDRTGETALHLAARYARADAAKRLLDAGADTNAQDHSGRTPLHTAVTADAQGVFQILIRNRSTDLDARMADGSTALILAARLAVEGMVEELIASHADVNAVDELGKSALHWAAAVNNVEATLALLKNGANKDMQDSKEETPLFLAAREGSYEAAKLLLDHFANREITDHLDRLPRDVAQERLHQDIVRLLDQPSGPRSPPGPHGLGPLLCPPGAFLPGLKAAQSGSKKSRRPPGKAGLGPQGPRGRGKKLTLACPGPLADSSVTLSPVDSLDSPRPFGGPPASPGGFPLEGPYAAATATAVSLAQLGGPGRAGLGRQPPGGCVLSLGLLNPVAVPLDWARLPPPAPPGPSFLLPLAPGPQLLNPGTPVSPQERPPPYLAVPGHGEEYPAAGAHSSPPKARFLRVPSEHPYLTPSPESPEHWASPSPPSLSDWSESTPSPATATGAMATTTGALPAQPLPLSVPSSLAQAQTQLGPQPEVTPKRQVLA
Assay [20] is described as follows: probe aEGFR binding to arrayed compounds – biochemical, biotinylated probe, 635/667 nm fluorescence, primary screen (AID 1097).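 Also: probe is a biotinylated anti-EGFR antibody binding compounds printed on slides; score combines fluorescence near 667 nm and signal to noise of each spot.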 Conditions: small-molecule microarray, higher = more signal.

The source made the active and inactive calls.

Sequence of Pro-neuregulin-1, membrane-bound isoform (Homo sapiens) (Q02297 whole entry, looked up, the tested form may be a part, canonical isoform): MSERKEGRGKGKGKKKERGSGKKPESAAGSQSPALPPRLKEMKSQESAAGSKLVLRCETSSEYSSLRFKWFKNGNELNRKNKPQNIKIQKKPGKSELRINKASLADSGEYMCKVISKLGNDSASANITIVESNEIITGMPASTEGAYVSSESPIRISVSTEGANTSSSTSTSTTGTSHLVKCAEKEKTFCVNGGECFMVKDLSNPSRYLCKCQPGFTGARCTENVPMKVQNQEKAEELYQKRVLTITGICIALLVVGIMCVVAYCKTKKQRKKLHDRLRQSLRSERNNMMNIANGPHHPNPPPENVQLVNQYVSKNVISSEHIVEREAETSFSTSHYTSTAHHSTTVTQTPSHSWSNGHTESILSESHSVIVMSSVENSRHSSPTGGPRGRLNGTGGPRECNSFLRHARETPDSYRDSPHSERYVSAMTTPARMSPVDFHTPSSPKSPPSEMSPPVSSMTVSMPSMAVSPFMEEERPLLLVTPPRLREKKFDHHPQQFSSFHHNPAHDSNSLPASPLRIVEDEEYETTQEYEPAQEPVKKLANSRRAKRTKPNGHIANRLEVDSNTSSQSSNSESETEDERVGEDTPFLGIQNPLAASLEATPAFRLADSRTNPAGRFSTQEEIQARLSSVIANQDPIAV
Sequence of Torsin-1A-interacting protein 2 (Homo sapiens) (Q8NFQ8 whole entry, looked up): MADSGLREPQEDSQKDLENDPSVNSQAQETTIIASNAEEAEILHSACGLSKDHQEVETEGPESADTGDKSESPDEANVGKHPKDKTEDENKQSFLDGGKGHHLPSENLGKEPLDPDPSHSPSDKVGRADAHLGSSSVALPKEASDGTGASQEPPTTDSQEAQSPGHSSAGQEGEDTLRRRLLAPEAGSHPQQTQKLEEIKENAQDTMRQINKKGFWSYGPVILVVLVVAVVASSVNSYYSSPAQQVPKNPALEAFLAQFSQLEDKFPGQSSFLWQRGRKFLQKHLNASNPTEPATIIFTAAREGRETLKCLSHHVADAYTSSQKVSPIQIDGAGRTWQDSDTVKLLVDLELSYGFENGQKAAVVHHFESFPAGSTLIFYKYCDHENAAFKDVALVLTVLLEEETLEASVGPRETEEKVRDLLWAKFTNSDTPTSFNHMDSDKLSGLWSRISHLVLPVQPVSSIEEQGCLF

In the case of `CC(C)CON=C1C[C@@H](O)[C@@H](O)[C@@H]2[C@@H]3C(=O)N(C(C)(C)C)C(=O)[C@@H]3CC[C@H]12`, the composite z-score is 1.33 in [1]; 0.275 in [2]; -0.133 in assay [3]; -0.136 in assay [4]; -0.681 in [5]; 0.414 in assay [6]. Further, the composite z-score in assay [7] was -0.099; in assay [9] it was -0.142; in assay [10], -0.21; in assay [11], 0.829; in assay [15] it was 1.96; in assay [17] it was 0.0577. For the same compound, the values for the composite z-score in assay [18], in assay [19] and in assay [20] were -0.316, -0.562 and -0.0966, respectively. Moreover, the z-score in [8] was -0.392 (inactive); in [12], -0.318 (inactive); in [13] it was 0.674 (inactive); in assay [14] it was 0.0851 (inactive); in assay [16], 0.573 (inactive).
Regarding `O=C1[C@H]2[C@H]3[C@H](O)[C@H](O)CC(=NOC[C@@H](O)COCc4ccco4)[C@H]3CC[C@H]2C(=O)N1c1ccc(F)cc1F`, the composite z-score in [1] is -0.191; in [2], 0.862; in [3] it was -0.142; in assay [4], 0.0434; in [5] it was -0.853; in assay [6], -0.452. In addition, the composite z-score in assay [7] was 1.23; in assay [9], -0.999; in assay [10] it was -0.0047; in assay [11], -0.012; in assay [15], -0.701; in [17], -0.469. In addition, the figures for the composite z-score in assay [18], in [19] and in [20] were -0.349, -0.927 and -0.165, respectively. For the same compound, the z-score was -1.53 (inactive) in assay [8]; -3.68 (inactive) in assay [12]; -1.99 (inactive) in [13]; -1.97 (inactive) in assay [14]; -1.13 (inactive) in assay [16].
Take `CCOC(=O)NN=C1C[C@@H](O)[C@@H](O)[C@@H]2[C@@H]3C(=O)N(C(C)(C)C)C(=O)[C@@H]3CC[C@H]12`: the composite z-score was -0.306 in assay [1]; 0.367 in assay [2]; -0.163 in assay [3]; 0.255 in assay [4]; 0.444 in [5]; -0.135 in [6]. Moreover, the composite z-score in [7] was 0.603; in assay [9], 0.497; in assay [10], 0.0401; in assay [11], -0.247; in [15] it was -0.3; in assay [17], -0.101. Also, the composite z-score in [18] is 0.708; in assay [19], 0.235; in assay [20], 0.039. The z-score in [8] is -0.848 (inactive); in assay [12] it was 0.438 (inactive); in assay [13] it was 0.277 (inactive); in assay [14], -0.397 (inactive); in [16], 0.443 (inactive).
Regarding `CON=C[C@@H](NS(=O)(=O)c1ccc(C)cc1)[C@H](C)C=CCC(=O)OC`, the composite z-score in assay [1] is -0.303; in [2], 0.0827; in assay [3], -0.125; in [4] it was -0.224; in [5] it was -0.98; in [6] it was -0.23. Further, the composite z-score was 0.0812 in assay [7]; -0.371 in assay [9]; -0.189 in assay [10]; -0.327 in [11]; -0.312 in assay [15]; -0.138 in [17]. Further, the composite z-score in [18] is 0.26; in assay [19], -0.0877; in assay [20], -0.289. The z-score was 0.494 (inactive) in [8]; 0.903 (inactive) in assay [12]; 0.435 (inactive) in assay [13]; 0.719 (inactive) in assay [14]; 0.306 (inactive) in assay [16].
For `C=Cc1ccc([C@H]2N[C@H](C(=O)O)CC[C@@H]2C)cc1`, the composite z-score was -0.372 in assay [1]; 0.056 in assay [2]; -0.156 in [3]; 0.145 in assay [4]; -0.226 in assay [5]; -0.284 in [6]. Further, the composite z-score is 0.564 in assay [7]; -0.0301 in assay [9]; 0.0399 in assay [10]; -1.29 in assay [11]; -0.447 in assay [15]; 0.0772 in assay [17]. In addition, the results for the composite z-score in [18], in assay [19] and in assay [20] were 0.0295, 0.417 and -0.0349, respectively. In addition, the z-score is 1.35 (inactive) in assay [8]; -0.382 (inactive) in assay [12]; -0.261 (inactive) in assay [13]; -0.676 (inactive) in assay [14]; 0.58 (inactive) in assay [16].

Values taken from PubChem BioAssay.
